# Hits are enriched below; roughly 2.4% of the tested compounds scored in any of these assays.
# TDP1 block: inhibitors of human tyrosyl-DNA phosphodiesterase TDP1 | AID 485290 | 350,000 compounds, 0.28% hits | Potency, µM (titrated, usually from 130 µM), for the others: top-dose activity change, negative = inhibition, hits mostly inhibitors | recombinant TDP1, AlphaScreen DNA substrate cleavage | Q9NUW8; active = well fitted curve in the direction sought with a large enough effect; inconclusive = small, poorly fitted or top-dose-only effect, or another doubt; inactive = no such curve, though single readings can be large; an effect the other way counts as inactive or inconclusive; also: % is scaled to controls: 0 for no effect and ±100 for the full control effect; nearly all actives have a fitted effect of over 40% in size
#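 Recombinant E. coli-expressed Tdp1 (1 nM) preincubated with compound 15 min at RT, then 5'-biotin/3'-phosphotyrosine-FITC DNA substrate (15 nM) added for 5 min. AlphaScreen beads (10 ug/ml) added, 10 min RT; tyrosine-FITC cleavage read as signal loss.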
# Rango release inh: inhibition of RanGTP-driven Rango-importin beta dissociation. Biochemical FRET Rango-importin beta, RanGTP-induced dissociation. AID 540253. 340,000 compounds, 0.071% hits. Potency, µM (titrated, usually from 46.1 µM), for inactives: top-dose activity change, negative = inhibition. O95149+P62826; also: % of control where 0% means no effect; nearly all actives have a fitted effect of over 45% in size
#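 Two FRET readings bracket the reaction: one 5 min after compound meets Rango–importin beta, another 45 min after RanGTP-RCC1 (0.6 uM Ran, 0.2 uM RCC1, 2 mM GTP) is added. Only the second defines inhibition.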
# 12-LOX inh: inhibitors of human 12S-lipoxygenase ALOX12 | P18054 | purified 12hLO, xylenol orange hydroperoxide absorbance | Potency, µM (highest dose often 108 µM), for the others: at the highest dose activity change, negative = inhibition, most hits filed as inhibitors | 580,000 compounds, 1.1% hits; active = well fitted curve in the direction sought with a large enough effect; inconclusive = small, poorly fitted or top-dose-only effect, or another doubt; inactive = no such curve, though single readings can be large; an effect the other way counts as inactive or inconclusive; also: % is scaled to controls: 0 for no effect and ±100 for the full control effect
#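 Hydroperoxide product was detected by ferrous iron/xylenol orange as the 573 to 405 nm absorbance ratio. Arachidonic acid at 40 uM (final) was turned over for 30 min at room temperature by 150 nM human 12hLO, pH 7.0 Hepes buffer, after 15 min compound preincubation.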
# ClpP mod: qHTS Assay for Activators of ClpP | AID 651965, 2013 | 340,000 compounds, 1.9% hits | purified B. subtilis ClpP, FRET peptide cleavage, 20 min | ATP-dependent Clp protease proteolytic subunit (Bacillus subtilis (strain 168)), P80244 | Potency, µM (doses to about 57.5 µM), inactives show at the highest dose activity change, negative = active; active = well fitted falling curve with a large enough effect; inconclusive = small, poorly fitted or top-dose-only effect; inactive = no such curve, though single readings can be large or run the other way; also: the source files actives as falling curves though it sought activators and does not explain the sign; nearly all actives have a fitted effect of over 65% in size
#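 ClpP 10 microg/mL final, pH 8 Tris/KCl buffer with BSA, glycerol, Tween-20; compound pinned in; FRET-FV substrate; RT 20 min; Ex320/Em430; ΔFRET vs ADEP 5.8 microM, DMSO, no enzyme.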
# PTAP TSG101 blk: blocks PTAP/TSG101 interaction to inhibit HIV-1 budding | Fluorescence polarization, FITC-PTAP peptide / Tsg101 binding | Potency, µM (series often up to 115 µM), for inactives: at the highest dose activity change, negative = inhibition, hits mostly inhibitors | 340,000 tested, under 10 active | Q99816 | AID 493005; active = well fitted inhibition curve with a large enough effect in the main read-out, with a control signal flat, not every such curve was filed as active; inconclusive = small, poorly fitted or top-dose-only effect, or effect the other way, or a change in a side signal; inactive = no such curve, though single readings can be large or run the other way; also: % of control where 0% means no effect
# Target sequence (Q99816 whole entry, looked up): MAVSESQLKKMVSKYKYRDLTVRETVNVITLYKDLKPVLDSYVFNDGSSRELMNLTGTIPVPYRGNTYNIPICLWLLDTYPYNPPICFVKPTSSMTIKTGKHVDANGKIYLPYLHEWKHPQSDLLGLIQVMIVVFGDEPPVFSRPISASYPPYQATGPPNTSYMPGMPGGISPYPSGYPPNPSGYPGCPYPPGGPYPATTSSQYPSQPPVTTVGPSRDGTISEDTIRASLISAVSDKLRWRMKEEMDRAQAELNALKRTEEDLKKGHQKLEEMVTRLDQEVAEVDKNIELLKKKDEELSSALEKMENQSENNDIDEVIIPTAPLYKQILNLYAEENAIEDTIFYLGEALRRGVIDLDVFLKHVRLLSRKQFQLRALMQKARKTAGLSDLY
#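 Tsg101 binding domain (10 uM final) was mixed with compound and a FITC-labeled PTAP peptide (50 nM final) in HEPES pH 7.5 buffer with NaCl, Tween 20, EDTA and TCEP; fluorescence polarization was read after 20 min at r.t.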
# Rango complex inh: prevents formation of the Rango-importin beta complex. Q14974. 340,000 compounds, 0.031% hits. Rango CFP/YFP FRET sensor + importin beta, 45 min. Potency, µM (series often up to 92.2 µM), for the others: top-dose inhibition of complex formation. AID 540263;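 also: 0% = DMSO wells and 100% = buffer wells lacking importin beta; nearly all actives have a fitted effect of over 15% in size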
#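 Inhibition scored from the CFP 486 nm/YFP 530 nm FRET ratio 45 min after adding 0.125 microM importin beta to 50 nM Rango biosensor preincubated 5 min with compound (room temperature, PBS with DTT, Tween-20, BSA). No-importin wells as positive control.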
# * hit, by the source's call; ? = inconclusive; / = no result given; [ ] = another dose, or the depositor's remark. Unless noted, calls follow the shape of the full dose curve. Potency is read from the fitted curve at half-maximal effect.
SMILES,TDP1 block,Rango release inh,12-LOX inh,ClpP mod,PTAP TSG101 blk,Rango complex inh
CCC(C)Sc1ccc(NC(C)=O)c(C)c1 (configuration not stated),/,/,-2%,/,/,/
COc1ccc(CNC(=O)C[C@@H]2CCNC[C@@H]2Cc2cc(-c3ccc(C(C)(C)C)cc3)on2)cc1,/,/,18µM*,/,/,/
C[C@@H]1C(=O)O[C@H]2[C@H]1CC[C@@]1(C)Cc3sc(NC(=O)CC(C)(C)C)nc3[C@@H](C)[C@H]21,/,/,10%[176 µM],/,/,/
Cn1ccnc1Sc1ccc(C(N)=O)cc1[N+](=O)[O-],5%,-3%,-7%,32µM*,-2%,0%
Cn1cc(CN2CCC(C(=O)NC(c3ccc(F)cc3)c3ccc4ccccc4n3)CC2)c2ccccc21 (configuration not stated),/,/,45µM*,1%,/,/
COc1ccc(NC(=O)c2oc3ccccc3c2NC(=O)c2cc3ccccc3o2)c(OC)c1,4%,/,-20%,?,/,/
Cc1ccc(CN2CCN(Cc3c(C)nn(-c4ccc(F)cc4)c3C)CC2CCO)o1 (configuration not stated),5%,-3%,-7%,1%,-3%,-2%
Cc1cnc(C(=O)NC2C[C@H]3CC[C@@H](C2)N3C(=O)c2ccnn2C)cn1 (some centres not stated),/,/,32%,/,/,/
COC[C@H]1CCCN1C(=O)C[C@@H]1O[C@H](CNS(=O)(=O)c2ccccc2)[C@@H](O)[C@H]1O,/,/,40µM*,/,/,/
CCOC(=O)N1CCN(C(=O)c2cc(-c3ccncc3)nc3ccccc23)CC1,0%,4%,-2%,-9%,2%,9%
Cc1ccc(CCNC(=O)c2ccc3c(c2)c(C)c(C)n3Cc2ccccc2)cc1,11%,/,-24%,22µM*,/,/
Cc1ccc2c(c1C)OC(=O)CC2(C)C,0%,0%,-11%,32µM*,-1%,-4%
Cc1ccccc1-c1cn(-c2ccccc2)c(=S)[nH]1,14%,17%,?,/,-1%,1%
CN1CCN(Cc2cccc(OCC(O)CN3CCOCC3)c2)CC1(C)C (configuration not stated),/,/,73%,/,/,/
COc1cc(/C=C(/C#N)c2ccc(C(F)(F)F)cn2)ccc1O,/,/,8.9µM*,/,/,/
CCOc1ccccc1C1C(C#N)=C(SCC(=O)Nc2ccc(C)cc2)NC2=C1C(=O)CCC2 (configuration not stated),/,/,-17%,/,/,/
S=C(NCCc1ccc(Cl)cc1)Nc1ccc(Nc2ccccc2)cc1,/,/,28µM*,/,/,/
Cc1ccc(-c2nc3cc(Cl)ccc3o2)cc1,0%,1%,0%,35µM*,-2%,0%
O=C(c1ccc(Cn2c(=S)[nH]c3ccc(N4CCOCC4)cc3c2=O)cc1)N1CCN(c2ccc(F)cc2)CC1,5%,?,0%,20µM*,-3%,?
COC(=O)c1c(C)sc(-c2c(-c3ccc4c(c3)OCCO4)[nH]c3[nH]c(=O)[nH]c(=O)c23)c1O,5%,/,25µM*,-1%,/,/
CC(=O)NCC(=O)N1Cc2ccccc2CC2(CCCN(CC3CCNC3)C2)C1 (configuration not stated),/,/,4%[6.33 µM],/,/,/
CCOC(=O)CC(=O)CSc1nc(CC)c(C)cc1C#N,71µM*,?,?,/,-2%,?
COCCn1ncc(N2CCC(C(=O)NCc3ccc(OC(C)C)cc3)C2)cc1=O (configuration not stated),/,/,15%,/,/,/
O=Cc1ccc2oc3nc4n(c(=O)c3c(=O)c2c1)CCCS4,10µM*,-4%,-9%,-8%,-4%,0%

# Screening results (PubChem BioAssay)
